Laboratory results from PubChem BioAssay.
Activity calls are given as the source filed them. The rule behind the calls is not given here.

What follows are compounds tested against Pantothenate synthetase (Mycobacterium tuberculosis (strain ATCC 25618 / H37Rv)) (UniProt P9WIL5) (assay: Recombinant Mtb pantothenate synthetase (PanC) inhibitors, coupled enzyme, confirmatory (AID 375;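 note: 0% = full reaction with vehicle and 100% = no enzyme background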)). Settings: coupled enzyme assay; at 10 µM, hits give high values.
Pantothenate synthetase (Mycobacterium tuberculosis (strain ATCC 25618 / H37Rv)), sequence (P9WIL5 whole entry, looked up): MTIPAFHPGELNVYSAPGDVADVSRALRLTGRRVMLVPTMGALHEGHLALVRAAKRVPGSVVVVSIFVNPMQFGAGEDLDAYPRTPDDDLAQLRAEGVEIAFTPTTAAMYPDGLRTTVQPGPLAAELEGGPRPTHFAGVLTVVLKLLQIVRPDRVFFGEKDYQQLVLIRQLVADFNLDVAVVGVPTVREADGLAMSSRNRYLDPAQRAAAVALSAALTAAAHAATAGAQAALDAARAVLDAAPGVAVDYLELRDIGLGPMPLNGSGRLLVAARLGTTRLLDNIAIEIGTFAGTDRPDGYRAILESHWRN

Which inhibition does the source give for CN1CCc2c(sc3c2c(=O)n(-c2cccc(Cl)c2)c2nncn32)C1 here?
The inhibition was 0% (inactive).

c1ccc(-c2nc3cnccn3c2Nc2ccc3c(c2)OCCO3)cc1 was tested. Which inhibition did it give?
The inhibition was 0% (inactive).

With COc1ccccc1N1C(=O)c2ccccc2NC1c1ccncc1 (centres undefined) as the compound, how does the inhibition read?
Its inhibition is 3% (inactive).

For O=C(c1cc(-c2cccs2)on1)N1CCc2ccccc2C1, which inhibition is on record?
The inhibition was 2% (inactive).

Which inhibition does the source give for CCOC(=O)N1CCN(CCC(=O)c2ccc(Cl)cc2)CC1 here?
The inhibition was 2% (inactive).

O=C(CSc1nnc(-c2ccccc2)o1)NC1CCCCC1 was tested. Which inhibition did it give?
Its inhibition is 0% (inactive).

Which inhibition does the source give for CC(C)c1ccc(C(O)c2cnc(C(C)C)n2C)cc1 (centres undefined) here?
Its inhibition is 1% (inactive).

O=C(Cn1ccc2ccccc2c1=O)NCCC(=O)NC1CCN(Cc2ccccc2)CC1 was tested. Which inhibition did it give?
Its inhibition is 0% (inactive).

With Cc1nn(C(=O)c2ccccc2)c2c1C(=O)CC(C)(C)C2 as the compound, how does the inhibition read?
Its inhibition is 0% (inactive).

Which inhibition does the source give for C(/CCc1ccccc1)=N\n1cnnc1 here?
The inhibition was 8% (inactive).

Which inhibition does the source give for Cc1cc(-c2ccccc2)nc(SCc2ccc(C(=O)O)o2)n1 here?
The inhibition was 0% (inactive).

Which inhibition does the source give for CCOC(=O)c1nc2sc3c(c2c(=O)[nH]1)CCCC3 here?
Its inhibition is 0% (inactive).

How did the inhibition turn out when O=C(N1CCOCC1)N1CCC(NC(=O)C23CC4CC(CC(C4)C2)C3)CC1 was run?
Its inhibition is 0% (inactive).

For Cc1cc(C(=O)Nc2c(F)cc(F)cc2Br)no1, which inhibition is on record?
Its inhibition is 0% (inactive).

Which inhibition does the source give for COC(=O)COc1ccc(C(=O)OC)cc1 here?
Its inhibition is 2% (inactive).

Which inhibition does the source give for Clc1cccc(-c2nnc(-c3ccccc3)o2)c1 here?
Its inhibition is 0% (inactive).

For O=C1C2CCCN2C(c2ccc(Cl)cc2)N1c1nccs1 (centres undefined), which inhibition is on record?
Its inhibition is 0% (inactive).

With CCCCOc1cccc(NC(=O)CSc2nccn2C)c1 as the compound, how does the inhibition read?
The inhibition was 2% (inactive).

With COc1ccc(CNS(=O)(=O)c2ccc3oc(C(=O)O)c(C)c3c2)cc1 as the compound, how does the inhibition read?
The inhibition was 0% (inactive).
